# Measurements published in the supplement of paper PMC10338343.
# ± gives the standard deviation.
# Tested on: MILI (PIWIL2) piRISC loaded with piRNA #1 (26 nt)
# Experiment: pre-steady-state target cleavage rate (min^-1); guide: piRNA #1 5'p-UGAGGUAGUAGGUUGUAUAGUAUCCA; MIWI and MILI are mouse PIWI proteins and EfPiwi is from a freshwater sponge; tags in brackets are library labels; higher = faster piRNA-guided slicing of the target
# Conditions: auxiliary factor: 500 nM mouse GTSF1
# Outline: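 Cleave-'n-Seq measured uncleaved targets by sequencing after a transcribed, DNA-blocked target RNA library […] was mixed with 1 nM active affinity-purified piRISC holding one synthetic guide, with or without 500 nM GTSF1 partner protein, at 33 °C in HEPES–potassium acetate buffer for 0–8 or 0–960 min. Counts were normalised to depth and to weakly complementary targets, three trials were pooled, and k3 was capped at 0.0001 min^-1. A burst-and-steady-state fit gave the pre-steady-state cleavage rate.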
# 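Also: 1 nM active piRISC with 0.1 nM target library at 33 °C single turnover.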
row,Sequence,pre-steady-state target cleavage rate
1,GGAGACCUAUGAUAUGAACCUAGCUACCUCA,< 0.0001
2,GGAGACCUAUGUAUACUACCUACUACCUGA,0.0173 ± 0.0042
3,GGAGACCUAUCUAGACAACCUACUACCUCA,0.103 ± 0.016
4,GGAGACCUUUGUAUACAACCUACUACCUCA,0.0347 ± 0.0065
5,GGAGACCUAACUAUACAAGCUACUAGCUCA,0.159 ± 0.042
6,GGAGUGGAUUCUAUACAACCUACAACCUCA,0.0777 ± 0.0074
7,GGAGACCUAUGUAUUCAACCUACUAGCUCA,0.0092 ± 0.0033
8,GGAGACCUAUGAUAACAACCUACUUCCUCA,0.00353 ± 0.0025
9,GGAGACCUAACUAUACAACCUACUAUCCUCA,0.177 ± 0.047
10,GGAGUCGAUACUUUACAACCUACUACCUCA,0.185 ± 0.009
11,GGAGACGAUACUAUACAACCUACUGCCUCA,0.11 ± 0.015
12,GGAGACCUAUGAAUACAAGCUACUACCUCA,0.0349 ± 0.0069
13,GGAGACCUUACUAUUCAACCUACUACGUCA,0.0709 ± 0.0096
14,GGAGACCUAUGAUAUGUACCUACUAGCUCA,< 0.0001
15,GGAGACCAUUCUAUACAAGCUACUACCUCA,0.254 ± 0.018
16,GGAGACCAUACUAUAGAACCUACUACCACA,0.0789 ± 0.021
17,GGAGACCUAAGUAUACAUCCUACUACCUCA,0.0911 ± 0.0089
18,GGAGACCUAUGAAUACAAGCUAGUACCUCA,0.0081 ± 0.0031
19,GGAGACCUAUCUCAUACAACCUACUACCUCA,0.0664 ± 0.01
20,GGAGACCUUAGAUUACAACCUACUACCUCA,0.0208 ± 0.007

row,Sequence,pre-steady-state target cleavage rate
1,GGAGUGCAUACUAUUCAACCUACUACCUCA,0.182 ± 0.011
2,GGAGACCUAACUAUACAACCUACUUACCUCA,0.135 ± 0.021
3,GGAGACCUUAAUAUACAACCUACUACCUCA,0.0318 ± 0.0064
4,GGAGACCUAACAAUACAACCUACUUCCUCA,0.0651 ± 0.019
5,GGAGACCUAUGUAUACAACGUACUACCUCA,0.00969 ± 0.0018
6,GGAGACCUUACUAAACAAGCUACUACCUCA,0.231 ± 0.018
7,GGAGACCUAACUAGUACAACCUACUACCUCA,0.0828 ± 0.019
8,GGAGAGGUUACUAAACAACCUACUACCUCA,0.142 ± 0.013
9,GGAGACCUAUGAUAUGUACCAACAACCUCA,< 0.0001
10,GGAGAGGAUACUAAACAACGUACUACCUCA,0.013 ± 0.0022
11,GGAGUGGAUACUAUACAACCUUCAACCUCA,0.00344 ± 0.0019
12,GGAGACGAUACAUAUACAACCUACUACCUCA,0.111 ± 0.013
13,GGAGACCUAUGAUUACAUGCUACUACCUCA,0.00366 ± 0.0034
14,GGAGACCUAACUAUAAAACCUACUACCUCA,0.0772 ± 0.013
15,GGAGACCUAACUAUACAACCUACUCACCUCA,0.147 ± 0.032
16,GGAGACCUAUGUAUACAACCUACUACUCA,0.063 ± 0.013
17,GGAGACCUAUGUAUACAACGUACAACCUCA,0.00935 ± 0.0021
18,GGAGACCUAUGUAUACAACCUAGUUCCUCA,0.00347 ± 0.003
19,GGAGAGGAUAGUAUAGAACCUACUACCUCA,0.0708 ± 0.012
20,GGAGACCUAACUAUACUAGCUACUACCUCA,0.12 ± 0.015
